# Data taken from a collection of fitness landscapes (doi:10.1016/j.celrep.2020.107928).
# In all, about 81,000 sequences were measured (“one-hybrid fitness for binding NBS DNA”: median about -0.1, highest 2% from about 0.36 on). The sample as a whole holds a higher share of the highest values than the screen did.
# B1: Caulobacter ParB omega fusion; a variant is named by its letters at X, in order, B8GW30 (parent)
# chain: MESVVVGEPGMSEGRRGLGRGLSALLGEVDAAPAQAPGEQLGGSREAPIEILQRNPDQPRRTFREEDLEDLSNSIREKGVLQPILVRPSPDTAGEYQIVAGERAWRAAQRAGLKTVPIMVRELDDLAVLEIGIIENVQRADLNVLEEALSYKVLMEKFERTQENIAQTIGKSXSHVANXMRLLXLPDEVQSYLVSGELTAXHARAIAAAADPVALAKQIIEGGLSVRETEALARKAPNLSAGKSKGGRPPRVKDTDTQALESDLSSVLGLDVSIDHRGSTGTLTITYATLEQLDDLCNRLTRGI
# Variants of: B1
# Test: one-hybrid fitness for binding NBS DNA (the Noc-binding site; scaled: cognate 1, non-cognate 0); higher = stronger binding
# Conditions: with NBS DNA site
# Summary of the method: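 The reporter was HIS3, with the binding site 19 bp from the promoter, in E. coli USO used for bacterial one-hybrid selection of Caulobacter ParB libraries with four specificity codons randomised. Growth was on M9 lacking histidine, with 0.1 mM IPTG and 5 mM 3-AT, for 48 hours at 37°C. Illumina sequencing covered plasmids before and after selection; three replicate libraries were pooled and variants with under 10 reads dropped. A fitness score is the log change in variant-to-wild-type read ratio, rescaled to the cognate and non-cognate references.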
row,Variant,one-hybrid fitness for binding NBS DNA
1,LRDR,≤ 0.2
2,LRYR,≤ 0.2
3,LRRR,0.483
4,LRKR,0.452
5,LRVR,0.207
6,LCKR,0.207
7,LRGN,≤ 0.2
8,TTRD,≤ 0.2
9,YFPL,≤ 0.2
10,PYKL,≤ 0.2
11,RKSS,0.544
12,RHSN,≤ 0.2
13,RCSS,0.522
14,RPSS,≤ 0.2
15,RLSS,0.411
16,RKSN,≤ 0.2
17,RFSS,0.231
18,RHSP,≤ 0.2
19,RHSS,0.438
20,RLSN,≤ 0.2
21,RKSP,≤ 0.2
22,RLSD,≤ 0.2
23,TAMR,≤ 0.2
24,PIWS,≤ 0.2

row,Variant,one-hybrid fitness for binding NBS DNA
1,TISQ,≤ 0.2
2,GDNM,≤ 0.2
3,KDTE,≤ 0.2
4,EWSR,≤ 0.2
5,APCT,≤ 0.2
6,RMSH,≤ 0.2
7,RASH,≤ 0.2
8,RSSS,0.437
9,RSSD,≤ 0.2
10,RMSS,0.439
11,RASN,≤ 0.2
12,RMSD,≤ 0.2
13,RASS,0.421
14,RSSP,≤ 0.2
15,LPKA,≤ 0.2
16,QSPH,≤ 0.2
17,HLSL,≤ 0.2
18,NDNR,≤ 0.2
19,NAKL,≤ 0.2
20,QILN,≤ 0.2
21,TTWI,≤ 0.2
22,SQRH,≤ 0.2
23,QCCR,0.599
24,QPCR,≤ 0.2

row,Variant,one-hybrid fitness for binding NBS DNA
1,QKCR,0.519
2,QKCD,≤ 0.2
3,QACH,≤ 0.2
4,QECR,≤ 0.2
5,QMCM,≤ 0.2
6,QKCM,≤ 0.2
7,QMCR,0.509
8,QMCY,0.212
9,QACR,0.447
10,QACS,0.272
11,SHHD,≤ 0.2
12,AWRT,≤ 0.2
13,FPKF,≤ 0.2
14,NPPH,≤ 0.2
15,KTTD,≤ 0.2
16,EIVG,≤ 0.2
17,PQLT,≤ 0.2
18,LLMK,≤ 0.2
19,QSCD,≤ 0.2
20,QICR,0.377
21,QICS,0.216
22,QTCG,≤ 0.2
23,QHCR,0.473
24,QHCN,≤ 0.2

row,Variant,one-hybrid fitness for binding NBS DNA
1,QHCS,0.279
2,QTCF,≤ 0.2
3,QICG,≤ 0.2
4,QTCR,0.679
5,QSCR,0.493
6,QSCN,≤ 0.2
7,SPDS,≤ 0.2
8,SFYS,≤ 0.2
9,PAKH,≤ 0.2
10,GLKV,≤ 0.2
11,DMTR,≤ 0.2
12,PHDI,≤ 0.2
13,QSYD,≤ 0.2
14,QDRR,0.275
15,QSYR,0.458
16,QGRR,0.33
17,QSRR,1
18,QGYR,≤ 0.2
19,QCYR,0.606
20,QWYR,0.201
21,HTCT,≤ 0.2
22,HKQR,≤ 0.2
23,IERR,≤ 0.2
24,GCNT,≤ 0.2

row,Variant,one-hybrid fitness for binding NBS DNA
1,VMRG,≤ 0.2
2,EMRQ,≤ 0.2
3,IITW,≤ 0.2
4,YLQI,≤ 0.2
5,KRMS,0.396
6,DRMT,≤ 0.2
7,KRMT,0.539
8,KRMN,≤ 0.2
9,KCMT,≤ 0.2
10,KSMR,≤ 0.2
11,KRMR,0.51
12,KCMR,≤ 0.2
13,KRMD,≤ 0.2
14,TALF,≤ 0.2
15,RINP,≤ 0.2
16,RANT,0.496
17,RINT,0.554
18,RADT,≤ 0.2
19,RTNN,≤ 0.2
20,RTDT,0.284
21,RTNT,0.636
22,RSNT,0.503
23,RSNN,≤ 0.2
24,RANP,≤ 0.2

row,Variant,one-hybrid fitness for binding NBS DNA
1,RIDT,≤ 0.2
2,RSDT,≤ 0.2
3,WWTD,≤ 0.2
4,LSRK,≤ 0.2
5,SSTW,≤ 0.2
6,ASEC,≤ 0.2
7,SYLM,≤ 0.2
8,SHDP,≤ 0.2
9,PPLD,≤ 0.2
10,IVCR,≤ 0.2
11,GYLC,≤ 0.2
12,RHND,≤ 0.2
13,RFNT,0.279
14,RHNT,0.508
15,RMNH,0.26
16,RHDT,0.258
17,RCNT,0.589
18,RMNT,0.546
19,RMDT,0.226
20,RPNT,≤ 0.2
21,ADTR,≤ 0.2
22,WVAC,≤ 0.2
23,TAAM,≤ 0.2
24,SGRG,≤ 0.2

row,Variant,one-hybrid fitness for binding NBS DNA
1,CNSI,≤ 0.2
2,HRTD,≤ 0.2
3,KSYC,≤ 0.2
4,QIRR,0.867
5,QPRR,0.365
6,QERR,0.245
7,QPYR,≤ 0.2
8,QCRR,1.13
9,QIPR,0.203
10,QWRR,0.355
11,QIYR,0.348
12,GWMI,≤ 0.2
13,TGPP,≤ 0.2
14,RGHW,≤ 0.2
15,KLGK,≤ 0.2
16,AATY,≤ 0.2
17,KFTC,≤ 0.2
18,SYMR,≤ 0.2
19,GWRK,≤ 0.2
20,FEGS,≤ 0.2
21,RYHP,≤ 0.2
22,RYKR,0.744
23,RYVR,0.269
24,RYNR,0.519

row,Variant,one-hybrid fitness for binding NBS DNA
1,RYSP,≤ 0.2
2,RYHR,0.471
3,RYNH,0.209
4,RYSR,0.452
5,RYSD,≤ 0.2
6,RYDR,0.207
7,RYHH,≤ 0.2
8,RYKG,≤ 0.2
9,THIG,≤ 0.2
10,RYLR,0.354
11,RYWR,0.269
12,RYGR,0.432
13,RYGP,≤ 0.2
14,RYRR,0.726
15,RYIR,0.203
16,RYYR,0.404
17,RYPR,≤ 0.2
18,RYGH,≤ 0.2
19,RYQN,≤ 0.2
20,RYQR,0.44
21,RYQP,≤ 0.2
22,QYAV,≤ 0.2
23,ENTF,≤ 0.2
24,ECNK,≤ 0.2

row,Variant,one-hybrid fitness for binding NBS DNA
1,PSCV,≤ 0.2
2,ALDS,≤ 0.2
3,AKVC,≤ 0.2
4,RYAP,≤ 0.2
5,RYCN,≤ 0.2
6,RYCD,≤ 0.2
7,RYCR,0.377
8,RYFR,0.241
9,RYAR,0.43
10,REYM,≤ 0.2
11,RFAG,≤ 0.2
12,QLRK,0.336
13,QAYK,≤ 0.2
14,QPRK,≤ 0.2
15,QCRK,0.478
16,QSYK,≤ 0.2
17,QSRK,0.376
18,QADK,≤ 0.2
19,QMRK,0.387
20,QCYK,≤ 0.2
21,QARK,0.37
22,QMYK,≤ 0.2
23,QMDK,≤ 0.2
24,GVLR,≤ 0.2

row,Variant,one-hybrid fitness for binding NBS DNA
1,WSLR,≤ 0.2
2,LIRR,≤ 0.2
3,KRDL,≤ 0.2
4,YEVL,≤ 0.2
5,QTDK,≤ 0.2
6,QKNK,≤ 0.2
7,QTYK,≤ 0.2
8,QTRK,0.546
9,QKRK,0.429
10,QKDK,≤ 0.2
11,YNVR,≤ 0.2
12,VWSR,≤ 0.2
13,HGEV,≤ 0.2
14,TVPQ,≤ 0.2
15,CGAE,0.595
16,FGAR,0.385
17,CGFR,≤ 0.2
18,CGAR,0.441
19,FGFR,≤ 0.2
20,NGAE,≤ 0.2
21,CGVE,≤ 0.2
22,CGYR,≤ 0.2
23,FGYR,≤ 0.2
24,ITGA,≤ 0.2

row,Variant,one-hybrid fitness for binding NBS DNA
1,QREE,≤ 0.2
2,CKNS,≤ 0.2
3,ATHI,≤ 0.2
4,YEAF,≤ 0.2
5,WRNM,≤ 0.2
6,TRHT,0.364
7,LQMW,≤ 0.2
8,YQHT,≤ 0.2
9,QTGG,0.204
10,QTGR,0.813
11,QIGD,≤ 0.2
12,QPGR,≤ 0.2
13,QSGP,≤ 0.2
14,QTGM,0.3
15,QIGR,0.437
16,QSGH,≤ 0.2
17,QIGS,0.295
18,QSGR,0.547
19,QGGR,≤ 0.2
20,QCGR,0.764
21,LCEP,≤ 0.2
22,GKTT,≤ 0.2
23,LKMC,≤ 0.2
24,WIPG,≤ 0.2

row,Variant,one-hybrid fitness for binding NBS DNA
1,IPHT,≤ 0.2
2,YLLF,≤ 0.2
3,SHQN,≤ 0.2
4,LRKG,≤ 0.2
5,QQKL,0.327
6,QQVD,≤ 0.2
7,QQVH,≤ 0.2
8,QQVR,0.491
9,QQKR,1.1
10,QQKE,0.335
11,AGDY,≤ 0.2
12,GMLG,≤ 0.2
13,RCVE,≤ 0.2
14,YVKV,≤ 0.2
15,QRWS,0.54
16,QRYP,≤ 0.2
17,QRRN,0.547
18,QRWP,≤ 0.2
19,QRYN,0.319
20,QRRD,0.356
21,QRRS,0.787
22,QRWN,≤ 0.2
23,QRYS,0.646
24,QRRP,0.359

row,Variant,one-hybrid fitness for binding NBS DNA
1,QRYD,0.222
2,NAHV,≤ 0.2
3,FSNM,≤ 0.2
4,SRRP,≤ 0.2
5,THHR,≤ 0.2
6,VCSD,≤ 0.2
7,WQLA,≤ 0.2
8,RTRG,0.215
9,CCQR,≤ 0.2
10,CVKA,≤ 0.2
11,MAIS,≤ 0.2
12,NATF,≤ 0.2
13,MAFC,≤ 0.2
14,ECWS,≤ 0.2
15,QCES,0.301
16,QREN,≤ 0.2
17,QRES,0.469
18,PSVG,≤ 0.2
